Assay outcomes from PubChem.
IDH1 R132H inh – qHTS for Inhibitors of mutant isocitrate dehydrogenase 1 (IDH1): qHTS; AID 602179, 2012; IDH1-R132H enzyme, NADPH consumption, diaphorase/resazurin fluorescence; 0.093% of 390,000 active; Potency, µM (top dose mostly 76.6 µM), for inactives: top-dose activity change, negative = inhibition, actives largely listed as inhibitors; note: nearly all actives have a fitted effect of over 65% in size
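IDH1-R132H (0.5 ug/mL dispensed) in pH 7.5 Tris buffer was preincubated 30 min with compound, then given a substrate mix of 0.016 mM NADPH and 2 mM alpha-KG for 80 min at room temperature; remaining NADPH was read by diaphorase/resazurin fluorescence.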
VDR inhibitor – Inhibitors of the vitamin D receptor (VDR): qHTS | VDR-SRC2-3 peptide fluorescence polarization, 2 h | Potency, µM, inactives show max response, negative = inhibition, usual class: inhibitors | 0.93% of 400,000 active
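VDR–SRC2-3 interaction, FP format. Cmpds 23 nl via pintool, brief spin, 2 h ambient incubation.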
Sfp inh – qHTS Assay for Inhibitors of Bacillus subtilis Sfp phosphopantetheinyl transferase (PPTase). 3.5% of 310,000 active. Biochemical Sfp PPTase activity, qHTS. Potency, µM, for the others: largest response in the series, negative = inhibition, most hits filed as inhibitors;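 note: the enzyme is Sfp with the accession as filed and its product quenches rhodamine fluorescence; 0% = enzyme reaction without inhibitor and -100% = no enzyme wells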
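Compounds were incubated with enzyme (final 15 nM) for 15 min at room temperature before substrate addition started the reaction. Fluorescence at 525 nm excitation, 598 nm emission was recorded immediately and after 30 minutes.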
rTrxR1 inhibitor – qHTS Assay for Inhibitors of Mammalian Selenoprotein Thioredoxin Reductase 1 (TrxR1): qHTS; 1% of 390,000 active; Potency, µM (highest dose often 114 µM), for the others: top-dose activity change, negative = inhibition, usual class: inhibitors; recombinant rTrxR1, NADPH fluorescence consumption, selenite substrate; note: nearly all actives have a fitted effect of over 65% in size
Target sequence (O89049 whole entry, looked up): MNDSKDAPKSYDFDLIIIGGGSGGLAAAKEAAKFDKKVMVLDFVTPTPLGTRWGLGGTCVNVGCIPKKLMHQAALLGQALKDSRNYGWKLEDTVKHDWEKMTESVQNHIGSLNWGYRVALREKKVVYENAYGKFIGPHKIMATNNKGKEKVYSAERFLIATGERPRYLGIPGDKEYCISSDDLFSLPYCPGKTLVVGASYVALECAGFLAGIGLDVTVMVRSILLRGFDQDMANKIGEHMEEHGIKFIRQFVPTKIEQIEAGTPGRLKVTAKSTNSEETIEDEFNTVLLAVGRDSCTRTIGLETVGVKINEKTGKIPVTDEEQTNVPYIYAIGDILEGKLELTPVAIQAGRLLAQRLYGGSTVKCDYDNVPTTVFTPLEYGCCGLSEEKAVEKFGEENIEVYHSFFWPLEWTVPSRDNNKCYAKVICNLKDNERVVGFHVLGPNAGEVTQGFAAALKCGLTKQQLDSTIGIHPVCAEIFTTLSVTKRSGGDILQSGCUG
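Rat TrxR1 (90 nM in the dispensed reagent) was pre-reduced with 400 uM NADPH for 5 min at room temperature, then incubated with compound for 15 min. After 400 uM selenite was added, NADPH fluorescence (Ex 340/Em 450 nm) was followed for 8 min.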
TrxR1 substrate – qHTS Assay for Substrates of Mammalian Selenoprotein Thioredoxin Reductase 1 (TrxR1): qHTS | Thioredoxin reductase 1, cytoplasmic (Rattus norvegicus), O89049 | purified TrxR1 substrate turnover, NADPH consumption readout | Potency, µM (top dose mostly 114 µM), inactives show at the highest dose activity change, negative = substrate turnover | 0.01% of 390,000 active; note: nearly all actives have a fitted effect of over 50% in size
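Rat TrxR1, dispensed at 90 nM, was prereduced with 400 uM NADPH (final) for 5 min at ~22 deg C, then incubated with compound 15 min before 400 uM selenite. A first-read NADPH fluorescence drop versus no-compound background flagged substrates.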
PLK1 PBD block – qHTS for Inhibitors of PLK1-PDB (polo-like kinase 1 - polo-box domain): Primary Screen. Potency, µM, for the others: max response, negative = inhibition, usual class: inhibitors. 2.8% of 360,000 active. Plk1 PBD binding of FITC phosphopeptide, fluorescence polarization. Serine/threonine-protein kinase PLK1 (Homo sapiens), P53350; note: series mostly up to about 57 µM; nearly all actives have a fitted effect of over 65% in size
* = called active by the depositor; ! = not confirmed by another sample; [ ] = another dose, or the depositor's remark. The list is not random: actives were taken first. Their share in the collection is about 5.2%. Calls come from the whole dose curve; as a rule, active = well fitted curve in the direction sought with a large enough effect; inconclusive = small, poorly fitted or top-dose-only effect, or another doubt; inactive = no such curve, though single readings can be large; an effect the other way counts as inactive or inconclusive. Unless noted, % is set by controls: 0 for no effect and ±100 for the full control effect; potency is the fitted concentration of half-maximal effect.

`CC(C)OC(=O)c1c(N)sc2c1CCCC2` gave IDH1 R132H inh 11%, VDR inhibitor inconclusive, rTrxR1 inhibitor inconclusive, TrxR1 substrate -12% and PLK1 PBD block 24µM*.
For COCCN1CSC(=S)N(Cc2ccco2)C1 the results were IDH1 R132H inh 2%, VDR inhibitor 89µM*, Sfp inh 32µM*, rTrxR1 inhibitor inconclusive, TrxR1 substrate -5% and PLK1 PBD block 17µM*.
For CCN1CCC(O)(/C=C/c2ccc(C(C)C)cc2)C(C(=O)/C=C/c2ccc(C(C)C)cc2)C1 (configuration not stated) the results were IDH1 R132H inh -14%, VDR inhibitor 40µM*, rTrxR1 inhibitor 7.9µM*, TrxR1 substrate -14% and PLK1 PBD block -29%.
`CC(C)(C)c1ccc(OCCOc2ccc(C(C)(C)C)cc2NC=O)c(NC=O)c1` gave IDH1 R132H inh 8%, VDR inhibitor 1%, Sfp inh 56µM*, rTrxR1 inhibitor -4%[57.1 µM], TrxR1 substrate -1% and PLK1 PBD block 4%.
`CCOC(=O)N1CCN(C(=O)CSc2nnc(-c3cc(OC)cc(OC)c3)o2)CC1` gave IDH1 R132H inh 2%, VDR inhibitor -1%, Sfp inh 23%, rTrxR1 inhibitor 6%[57.1 µM], TrxR1 substrate 7%[57.1 µM] and PLK1 PBD block 2%.
Screening CCc1ccc(Cn2nnc3c(=O)[nH]c(C4CCCN(C(=O)c5cccc(Cl)c5)C4)nc32)cc1 (configuration not stated) returned VDR inhibitor -6%, rTrxR1 inhibitor 9% and TrxR1 substrate -2%.
For Cc1ccc(SCC(=O)Nc2cccc(S(=O)(=O)N3CCOCC3)c2)cc1C the results were IDH1 R132H inh 10%, VDR inhibitor 42%, rTrxR1 inhibitor 39%, TrxR1 substrate 6% and PLK1 PBD block -6%.
`N#CCCN(C(=S)NC(=O)c1ccco1)c1ccccc1F` gave IDH1 R132H inh 17%, VDR inhibitor -10%, Sfp inh 22µM*, rTrxR1 inhibitor -2%, TrxR1 substrate 15%[57.1 µM] and PLK1 PBD block 30µM*.
For CNc1cc(-c2cccc(OC)c2F)nc2ccnn12 the results were PLK1 PBD block -2%.
CCCCc1nc2cc(C(=O)N3CCCC3)ccc2o1 was read as IDH1 R132H inh -3%, VDR inhibitor 4%, Sfp inh 1%, rTrxR1 inhibitor 3%, TrxR1 substrate -2% and PLK1 PBD block -1%.
`CSc1ccc(C(=O)C2CCCN(C(=O)c3nn(C)c(=O)c4ccccc34)C2)cc1` (configuration not stated) gave IDH1 R132H inh 17%, VDR inhibitor -11%, Sfp inh 16%, rTrxR1 inhibitor 1%[11.4 µM], TrxR1 substrate 3%[57.1 µM] and PLK1 PBD block 24µM*.
COC(=O)c1ccccc1NC(=S)NC(=O)C1CCCCC1 was read as IDH1 R132H inh -7%, VDR inhibitor -30%, Sfp inh -5%, rTrxR1 inhibitor 16µM*, TrxR1 substrate -3% and PLK1 PBD block -23%.
`Cn1cccc1C(=O)NCCc1ccccc1` gave IDH1 R132H inh 3%, VDR inhibitor 2%, Sfp inh 2%, rTrxR1 inhibitor 15%, TrxR1 substrate 3% and PLK1 PBD block -11%.
`C=C(C)Cn1c(SCC(=O)Nc2cccc(C)c2)nc2sc3c(c2c1=O)CCCC3` gave IDH1 R132H inh 1%, VDR inhibitor -30%, rTrxR1 inhibitor -16% and TrxR1 substrate -5%.
`O=C1CSC(=S)N1/N=C/c1cc(Br)c(O)c(Br)c1` gave IDH1 R132H inh -2%, VDR inhibitor inconclusive, Sfp inh inconclusive, rTrxR1 inhibitor 79µM*, TrxR1 substrate -15% and PLK1 PBD block 79%.
Screening O=C(NNc1nc2cc3c(cc2s1)OCO3)c1cccc(F)c1 returned IDH1 R132H inh -3%, VDR inhibitor -12%, Sfp inh 28µM*, rTrxR1 inhibitor 5%, TrxR1 substrate 0% and PLK1 PBD block -2%.
For Cc1ccc2[nH]c(=O)c(CNC(C)(C)C)cc2c1 the results were IDH1 R132H inh 2%, VDR inhibitor 14%, Sfp inh 5.6µM*, rTrxR1 inhibitor 26%, TrxR1 substrate 26% and PLK1 PBD block -14%.
`Cn1c(=O)n(C)c2cc(N3CCOCC3)c(NS(=O)(=O)c3ccc(F)cc3)cc21` gave IDH1 R132H inh 23%, VDR inhibitor 2%, rTrxR1 inhibitor 3% and TrxR1 substrate 3%.
Screening CCn1cc(C(=O)OCC(=O)Nc2ccc(C)c(Cl)c2)c(=O)c2ccc(C)nc21 returned IDH1 R132H inh 0%, VDR inhibitor 0%, rTrxR1 inhibitor 28% and TrxR1 substrate -1%.
For CCOC(=O)c1ccc(NC(=O)CSc2cc(=O)n(CC)c3ccccc23)cc1 the results were IDH1 R132H inh 15%, VDR inhibitor 2%, rTrxR1 inhibitor 11%[57.1 µM] and TrxR1 substrate -1%[57.1 µM].
`CCCCCCC[n+]1ccc(/C=C/c2c[nH]c3ccccc23)c2ccccc21` gave rTrxR1 inhibitor inconclusive and TrxR1 substrate 1%.
For COc1cccc(CN2CCc3[nH]c(=S)[nH]c(=O)c3C2)c1 the results were IDH1 R132H inh 7%, VDR inhibitor -10%, Sfp inh -28%, rTrxR1 inhibitor -8%, TrxR1 substrate 2% and PLK1 PBD block -7%.
Screening COc1cc(CN(C2CC2)S(=O)(=O)c2ccccc2Br)cc(OC)c1 returned IDH1 R132H inh 7%, VDR inhibitor 1%, rTrxR1 inhibitor 13%, TrxR1 substrate -5% and PLK1 PBD block -6%.
For Oc1ccccc1N=Cc1sc2ccccc2c1Cl the results were IDH1 R132H inh 7%, VDR inhibitor 0%, Sfp inh 56µM*, rTrxR1 inhibitor -15%, TrxR1 substrate -9% and PLK1 PBD block -13%.
